TcdB GH inh: TcdB glycohydrolase inhibitors, primary screen, biochemical, single point, plate reader; Toxin B (Clostridioides difficile), P18177; TcdB glycohydrolase enzymatic assay; inhibition, % at 9.99 µM; 350,000 compounds, 0.24% hits; AID 652162, 2013; in the data active means inhibition above about 10%
Yp Topo-I inh: Yersinia pestis topoisomerase I inhibitors, primary screen, biochemical, cleavage product accumulation, plate reader, single point; activity, % at 10 µM; 360,000 compounds, 0.064% hits; DNA topoisomerase I (Yersinia pestis CO92); Y. pestis Topo-I cleavage product accumulation; AID 504884, 2011; in the data active means activity above about 50%, passing the limit was not always enough
DUSP3 inh: VHR1 phosphatase inhibitors, primary screen, biochemical, absorbance, uHTS; recombinant VHR phosphatase, pNPP absorbance; Dual specificity protein phosphatase 3 (Homo sapiens), P51452; AID 1654, 2009; 290,000 compounds, 0.52% hits; inhibition, % at 13.3 µM; in the data active means inhibition above about 50%
Vc quorum ag-1: inducers of Vibrio cholerae quorum light production without autoinducers, primary screen, BH1578 luxS cqsA deficient, single point | 350,000 compounds, 0.16% hits | AID 588436, 2011 | activation, % at 18.7 µM | V. cholerae BH1578 lux reporter, luminescence, 6 h; in the data active means activation mostly above about 9.7%, no sharp cut-off
BioA inh: M. tuberculosis BioA enzyme inhibitors, primary screen, biochemical, plate reader, single point, HTS. 7,8-diaminopelargonic acid synthase BioA (Mycobacterium tuberculosis). purified M. tuberculosis BioA enzyme. inhibition, % at 9.99 µM. 360,000 compounds, 0.096% hits; in the data active means inhibition above about 40%
Vc quorum ag-2: V. cholerae lux activation without autoinducers – BH1578 luxS cqsA deficient, cherry-pick, plate reader, dose response; shares compounds with Vc quorum ag-1; V. cholerae BH1578 lux reporter, luminescence, 6 h; activation, % at 50 µM; 620 tested, under 10 active; AID 602243, 2012; call rule not given here
An asterisk follows results filed as active; i = inactive; nt = no result shown. Hits are enriched below; roughly 0.73% of the tested compounds scored in any of these assays.

SMILES | TcdB GH inh | Yp Topo-I inh | DUSP3 inh | Vc quorum ag-1 | BioA inh | Vc quorum ag-2
C[C@@H]1CN([C@@H](C)CO)C(=O)c2cc(NC(=O)CCC(F)(F)F)ccc2O[C@@H](C)CCCCO[C@H]1CN(C)S(=O)(=O)c1ccc(F)cc1 | -4 | nt | nt | nt | -5 | nt
C/C=C/c1ccc([C@@H]2[C@@H](CO)N3C(=O)CN(Cc4ccccc4)C[C@H]23)cc1 | -1 | nt | nt | nt | nt | nt
CN(C)CCOC(=O)C12CC3CC(CC(C3)C1)C2 | nt | -3 | 35 | 5 | nt | nt
C[C@H]1CN([C@@H](C)CO)S(=O)(=O)c2ccc(-c3ccncc3)cc2O[C@@H]1CN(C)Cc1ccccc1 | 4 | nt | nt | nt | 2 | nt
CN(CC(=O)NCCN1CCOCC1)S(=O)(=O)c1ccc(Cl)cc1 | 3 | -4 | nt | 37* | 0 | 1
Cc1cc(C(=O)OCC(=O)Nc2ccccc2F)c(C)o1 | nt | -3 | 25 | 57* | 0 | 15
COc1cc(C2N(c3ccccn3)C(=O)C3CCCN32)cc(OC)c1OC (stereo not drawn) | nt | 8 | 22 | 26* | 0 | 0
COc1ccc([C@H]2CC(=O)C=C(c3cc(Cl)ccc3C)C2)cc1 | 1 | 42 | nt | -1 | -2 | nt
CC(=O)c1ccc(S(=O)(=O)Nc2cccc(-c3ccc4nncn4n3)c2)cc1 | nt | -7 | 25 | 23* | 0 | 0
CC(C)(C)c1ccc(C(=O)OCC(=O)NC2CC2)cc1 | 3 | 3 | nt | 26 | 0 | 18
COc1ccc(Cc2c(-c3ccc(C)cc3)nc3c(C)cc(Br)cn23)c(C)c1 | -5 | nt | nt | nt | 0 | nt
COc1ccc(NC(=O)CSc2nncs2)cc1S(N)(=O)=O | 1 | -5 | 18 | 0 | nt | nt
COc1ccc(-c2nnc3c4ccccc4c(C)nn23)cc1 | nt | 2 | 3 | 12 | 1 | 2
O=C(Nc1cccc(Cl)c1)Nc1ccc(Cl)cn1 | nt | 1 | 0 | 32* | 1 | -1
COc1ccc(C(=O)OCC(=O)NC2CC2)cc1 | 1 | -7 | nt | 0 | 0 | nt
C[C@@H]1CN([C@H](C)CO)C(=O)c2cc(NC(=O)CCN3CCOCC3)ccc2O[C@@H]1CN(C)Cc1ccc2c(c1)OCO2 | 0 | nt | nt | nt | -1 | nt
Cc1ccc(C)c(S(=O)(=O)Nc2ccc(-n3cnnn3)cc2)c1 | nt | -2 | nt | 37* | 0 | 0
CCNC(=O)CCSc1nnc(-c2ccco2)o1 | 6 | 0 | -1 | 835* | nt | i
CNC(=O)COC(=O)c1ccccc1NC(=O)c1ccco1 | 1 | 7 | -5 | -2 | 5 | nt
O=C(c1cc(-c2cccs2)nn1-c1ccccc1)N1CCN(S(=O)(=O)c2ccccc2)CC1 | 2 | -5 | nt | 14 | -2 | 0
C[C@H](CO)N1C[C@H](C)[C@@H](CN(C)CC2CCCCC2)Oc2ccc(NS(=O)(=O)c3ccc(F)cc3)cc2CC1=O | -1 | nt | nt | nt | -4 | nt
CC(=O)Nc1cccc2cc(S(=O)(=O)O)ccc12 | 0 | nt | nt | nt | nt | nt
C=CCN1C(=O)c2ccc(C(=O)N(CC)CC(=O)Nc3cc(Cl)ccc3C)cc2C1=O | 0 | 9 | nt | 15* | -1 | 0
Cn1c(Cn2cnc3ccccc32)nc2ccccc21 | nt | -8 | 20 | 0 | -5 | nt
CN1C[C@@H]2[C@H](c3ccccc31)[C@H](CO)N2C(=O)C1CCCC1 | nt | nt | nt | nt | 1 | nt
CCCC(=O)N1CC2(C1)CN(S(C)(=O)=O)[C@H](CO)c1c2c2ccc(OC)cc2n1C | 1 | nt | nt | nt | nt | nt
Cc1c(C(=O)c2ccc(F)cc2F)c2ccccn2c1CCc1ccccn1 | 3 | 27 | nt | 12 | nt | 0
O=C1/C(=C/c2ccco2)CCc2ccccc21 | -1 | 8 | -2 | 0 | -1 | nt
CN(C)CC#Cc1cccc(-c2nc(C(=O)O)cc3c2[C@H](CCO)N(S(=O)C(C)(C)C)C3)c1 (stereo partly drawn) | 0 | nt | nt | nt | -2 | nt
CCCn1nnnc1NCc1ccccc1OCc1ccc(F)cc1 | nt | 9 | 10 | -2 | 0 | nt

Bioassay records deposited in PubChem BioAssay by several laboratories.
